Screening data: PubChem, National Center for Advancing Translational Sciences (NCATS)
Pf Dd2 growth: qHTS Primary assay for Inhibitors of Plasmodium falciparum Dd2 growth in vitro | AID 1347417, 2020 | P. falciparum Dd2 growth, SYBR Green, 72 h | 120,000 compounds, 4.3% hits | Potency, µM (series often up to 28.9 µM), for the others: top-dose activity, negative = inhibition, usual class: inhibitors; active = well fitted inhibition curve with a large enough effect;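 also: plate controls were DMSO vehicle for no effect and reference drug for full effect; nearly all actives have a fitted effect of over 65% in size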
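Readout: SYBR Green fluorescence, 485 nm excitation, 535 nm emission, after ~16 h lysis at 37C. Before that, Dd2-infected red cells (2.5% hematocrit) grew 72 h with compound, 29 uM top final concentration.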
Numbers without * were called inactive; i = inactive; ! = a repeat was not active; [ ] = dose if it differs, or a comment. The sample as a whole holds a higher share of hits than the screen did. Potency is read from the fitted curve at half-maximal effect.

SMILES	Pf Dd2 growth
CC(=O)c1cccc(NC(=O)Cn2ccn3nc(-c4ccc(F)cc4)c(CO)c3c2=O)c1	-18%
COc1ccc(-c2nn(C)c3sc(C(=O)Nc4cc(OC)c(OC)c(OC)c4)cc23)cc1OC	11µM*
CC(C)N1C[C@@H]2C[C@H]1C(=O)N(Cc1ccc(OC(F)(F)F)cc1)c1ccccc1O2	11µM*
CCn1c(=O)n(CC)c2cc(N3CCCCC3)c(NC(=O)Nc3cc(C)cc(C)c3)cc21	10µM*
Cc1c(C(=O)Nc2ccccc2Br)oc2ccc(S(=O)(=O)N3CCOCC3)cc12	-3%
CCc1cccc(C)c1NC(=O)C1CCN(S(=O)(=O)c2cc(Br)cc3c2N(C(C)=O)CC3)CC1	-25%
Cc1nnc(N2CCN(C(=O)NCCC(C)C)CC2)c2nn(-c3ccc(Cl)cc3)c(C)c12	1%
CCCN1CCN(C(=O)c2ccnc(C(C)C)n2)[C@H]2CS(=O)(=O)C[C@H]21	0%
CCn1nc(C(=O)N2C[C@@H](CN3CCN(C)CC3)[C@@H](CO)C2)cc1C	2%
COc1ccc(C(=O)N2CCc3ccc(C(=O)O)cc32)cc1	23%
COc1ccc(-c2ccc3c(c2)C(=O)N2CCN(C(=O)C4CCNCC4)C[C@@H]2C(=O)N3)c(OC)c1	-16%
O=C(Nc1ccc2c(c1)N(C1CCCC1)C(=O)c1ccccc1S2)c1ccccc1	3%
CCS(=O)(=O)Nc1ccc(C)n(CC(=O)NCc2ccccc2C)c1=O	i
CC1(c2ccccc2)N(Cc2ccccc2C#N)C(=O)OC12CCN(C(=O)Cc1ccc(O)cc1)CC2 (centres undefined)	i
O=C(Nc1ccccc1)[C@H]1O[C@H](CCN2CCOCC2)CC[C@@H]1O	-13%[44.1 µM]
COC[C@H]1C[C@@H](NC(=O)c2ccc(C(F)(F)F)cc2)[C@H](O)[C@@H]1O	-5%[44.1 µM]
c1ccc(-c2noc(-c3cncnc3N3CCN(c4ccccc4)CC3)n2)cc1	-11%
Cc1ccc(NC(=O)C2CCCN2S(=O)(=O)c2cccc3nsnc23)c(C)c1 (centres undefined)	i
CNC(=O)[C@@H](c1ccccc1F)N1CCC[C@H]1C(=O)NCC(C)C	5%[44.1 µM]
Cc1cc(C)cc(NC(=O)N2CCCC(c3noc(COc4ccccc4F)n3)C2)c1 (centres undefined)	i
COc1ccc(C(=O)N2CCC3(CC2)CC(O)CCO3)c(C)c1 (centres undefined)	7%
O=C(CN1CCCc2nc(C3CC3)ncc2C1=O)NCCc1c[nH]c2ccccc12	10µM*
COc1ccc2cc(C(=O)N3CCC4(CC3)CC(c3nc(C)no3)N(C)C4)[nH]c2c1 (centres undefined)	i
O=[S+]([O-])(c1ccccc1)N1CC2(COCCN(CC3CC3)C2)C1	-13%[44.1 µM]
COc1ccccc1CCC(=O)NC1CCN(c2cc(C(F)(F)F)nc(C)n2)CC1	-5%
SMILES	Pf Dd2 growth
NCCCC(=O)N1CCCC2(Cc3ccccc3CN2C(=O)Cc2cccc(Cl)c2)C1 (centres undefined)	-26%
CC1CCc2nc(NC(=O)Cc3ccc(Cl)cc3)sc2C1 (centres undefined)	84%
CCc1cccc(C)c1NC(=O)C1CCN(S(=O)(=O)c2cccc3nonc23)CC1	14%
CC(C)=CCC1(CO)CCCN(Cc2[nH]c3ccc(F)cc3c2C)C1 (centres undefined)	2.2µM*
Cc1nc2c(c(-c3ccc(O)cc3)n1)CN(Cc1cncs1)CCC2	3%
CN1C[C@@H](CO)[C@H](NC(=O)c2ccccc2)C1	11%
COC[C@H]1CCCN1[C@@H]1[C@H](O)[C@H](CO)O[C@@H]1CNC(=O)Nc1cccc(Cl)c1	i
COc1ccc(-c2ccnc3nc(C4CC4)nn23)c(F)c1	i
Cc1ccccc1NC(=O)C1=NO[C@@H]2CN(CCc3ccccc3)C[C@H]12	-15%[44.1 µM]
COC(=O)c1ccc2nc(C[C@@H]3C[C@@H](C(C)C)[C@H](CNC(=O)COCC(=O)O)C=C3C)[nH]c2c1	-14%
COC(=O)N1CCC2(C1)OC(=O)Nc1cnccc12 (centres undefined)	2%[44.1 µM]
Cc1cccc(CC(=O)N2CC3CC(C2)[C@H]2CCCC(=O)N2C3)c1 (some centres undefined)	-1%
O=C(NCCc1cscn1)c1cccc(S(=O)(=O)NC[C@@H]2CCCO2)c1	-22%
O=C(c1cn(-c2ccccc2)nn1)N1CCOCC(O)(CN2CCCC2)C1 (centres undefined)	-3%
CCN(Cc1cc(C)[nH]n1)CC1CCCN(CCc2cccc(OC)c2)C1 (centres undefined)	-17%
O=C(Cc1ccccc1F)N1CCC(c2nc3c(nnn3Cc3cccc(Cl)c3)c(=O)[nH]2)CC1	10µM*
O=C(c1ccccc1)N1CCC(n2cc(-c3nc(-c4ccccc4)no3)nn2)C1 (centres undefined)	0%
CC(=O)N1CCN(c2nc3c(s2)CC(C(=O)NCc2ccccc2C)CC3)CC1 (centres undefined)	i
c1cncc(CN2CCC[C@H]2c2nc(-c3ccc(-n4ccnc4)nc3)no2)c1	8.9µM*
Cc1oc2c(c1C(=O)N(C)CCc1ccccn1)CN(Cc1cccc(F)c1)CC2	-26%
Fc1ccc(Nc2cc3c(cn2)CN(Cc2ccncc2)CCN3)cc1Cl	7.1µM*
CC(C)c1ccc(N2CC(C(=O)N(C)Cc3cnccn3)CC2=O)cc1 (centres undefined)	-14%
CCN(CC)C1(Cc2cc(COC)on2)COC1	36%[44.1 µM]
CC(C)n1cc(CN2CCC(CO)(Cc3ccccc3Cl)CC2)cn1	-11%
COc1ccc(CN2CCCC(C)(NC(C)=O)C2)c2ccccc12 (centres undefined)	i
SMILES	Pf Dd2 growth
COCc1nc(C2CCCN(C(=O)c3cnccn3)C2)no1 (centres undefined)	18%
O=C(Cn1c(=O)oc2ccccc21)N1CCC2(CC1)NCCc1c2[nH]c2ccccc12	8.9µM*
CN(CC1Cc2ccccc2O1)C(=O)c1cn(Cc2ccccc2F)nn1 (centres undefined)	-29%
Cc1ccc(C(=O)N2CCC3(CC2)Nc2ccccc2NC3=O)cc1O	-7%
CCN(CC)C1CCN(C(=O)c2cc(OC)ccc2OC2CCN(C(=O)C3CC3)CC2)C1 (centres undefined)	2%
COc1ccc2c(CNC3CCCCCC3)c(C(=O)O)n(Cc3cccc(F)c3)c2c1	-8%
CN1C[C@@H](NC(=O)Nc2ccc(Cl)cc2)C[C@H]1c1nc(-c2ccc(F)cc2)no1	14µM*
CSCc1ccc(C(=O)N2CCN(c3ccc(C)cc3)C(=O)C2)o1	-25%
COc1cccc(C(=O)N2CCC(n3cc(-c4nc(C)no4)nn3)CC2)c1	49%
COc1cccc(F)c1C(=O)N1C[C@@H](CN2CCOCC2)[C@@H](CO)C1	-2%
COc1ccc(C2(C(=O)N3C[C@@H](CO)[C@H](c4nc(C)no4)C3)CC2)cc1	27%
COc1ccc(C2(C(=O)N3CCC(C(=O)N4CCCCCCNC(=O)CC4)CC3)CC2)cc1	4%
c1ccc(-c2ccc(CNCc3cccs3)o2)cc1	i
O=C(O)C1CCCN(Cc2ccccc2OCCCN2CCOCC2)C1 (centres undefined)	-1%
Cc1cccc(NC(=O)COc2ccc3oc4c(c3c2)CCCC4)c1	33%
CCC1CCCCN1C(=O)CSc1nc2c([nH]c3ccccc32)c(=O)n1-c1ccc(OC)cc1 (centres undefined)	13µM*
CC(C)N(C)Cc1nnnn1CC(=O)N1CCCC(OCc2ccccn2)C1 (centres undefined)	-11%
